From PMC12670160, “A drug-repurposing screen of FDA- and EMA-approved drugs identifies two NF-κB inhibitors active against eumycetoma” (Journal of Antimicrobial Chemotherapy, 2025)
Where a name gives a salt, the structure may show the parent alone. Read-outs that look alike come from different tables or passages of the source. Screen size: about 5,300 compounds; about 130 (2.5%) showed an effect of 50% or more. For the sample, strong results were picked, then their nearest neighbours and some compounds at random. Peptide text beside a SMILES is read from it.

System: M. mycetomatis strain mm55
Details: primary screen, metabolic activity vs growth control, 96 h, 2 µM, inhibitor

| SMILES | % viability [%] | % viability (Madurella mycetomatis metabolic activity at 2µM (%)) [%] |
| --- | --- | --- |
| CCOC(=O)Nc1ccc(NCc2ccc(F)cc2)nc1N.O=C(O)/C=C\C(=O)O [ONC0001304, flupirtine maleate] | 68.53 | – |
| Cc1cc(O)c(-c2ccc([C@@H](C)CN)cc2)c2c1[nH]c(=O)c1sccc12 [ONC0001173, ots514] | 81.93 | – |
| C[C@@H](O)[C@H](N)C(=O)N1CCC[C@H]1C(=O)N1CCC[C@H]1C(=O)N[C@H](C(N)=O)[C@@H](C)O [ONC0002215, rapastinel trifluoroacetate] (H-TPPT-NH2) | 53.54 | – |
| NS(=O)(=O)OC[C@@H]1C[C@@H](n2ccc3c(N[C@H]4CCc5ccccc54)ncnc32)C[C@@H]1O [ONC0001277, pevonedistat hydrochloride] | 68.15 | – |
| C=CC(=O)N1CCCC(n2c(=O)n(-c3ccc(Oc4ccccc4)cc3)c3c(N)ncnc32)C1 (stereo not drawn) [ONC0004392, ono4059] | 98.71 | – |
| Cc1ccc(C(C)C)c(OC=C2NCCN2)c1 [ONC0005561, tymazoline] | 90.75 | – |
| CCN1CCC(n2cc(CNc3cc(Cl)c4ncc(C#N)c(Nc5ccc(F)c(Cl)c5)c4c3)nn2)CC1 [ONC0002075, cot inhibitor2] | 82.04 | – |
| CO/N=C(/C(=O)NC1C(=O)N2C(C(=O)O)=C(C[N+]3(C)CCCC3)CSC12)c1csc(N)n1 (stereo not drawn) [ONC0000506, cefepime hydrochloride] | 66.95 | – |
| CC(=O)N[C@@H](CS)C(=O)O [ONC0000337, acetylcysteine] | 67.99 | – |
| O=C1Nc2c(ccc(Cl)c2Cl)C1=NO [ONC0002536, ns309] | 65.12 | – |
| Oc1c(Br)cc(Br)c2cccnc12 [Broxyquinoline] | 5.699 | – |
| CNCCc1c[nH]cn1 [ONC0002580, nalphamethylhistaminedihydrochloride] | 77.02 | – |
| COc1ccc(NS(=O)(=O)c2sc3ccc(Cl)cc3c2C)cc1N1CCNCC1 [ONC0005236, sb 271046] | 123.6 | – |
| C#C[C@]1(O)CCC2C3CCC4=C(CCC(=O)C4)C3CC[C@@]21C (stereo partly drawn) [ONC0000393, norethynodrel] | 78.62 | – |
| O=C1OC2(c3cc(I)c(O)c(I)c3Oc3c2cc(I)c(O)c3I)c2c(Cl)c(Cl)c(Cl)c(Cl)c21 [ONC0002983, rosebengallactone] | – | 60.55 |
| CCS(=O)(=O)N(C)[C@H]1c2cc(C#N)ccc2OC(C)(C)[C@@H]1O [ONC0002693, chromanol293b3r4s] | 103.9 | – |
| CC[C@]1(O)C[C@H]2CN(CCc3c([nH]c4ccccc34)[C@@](C(=O)OC)(c3cc4c(cc3OC)N(C)[C@H]3[C@@](O)(C(N)=O)[C@H](O)[C@]5(CC)C=CCN6CC[C@]43[C@@H]65)C2)C1 [ONC0000288, vindesine sulfate] | 94.86 | – |
| CC[C@]12CCCN3CCc4c(n(c5ccccc45)C(=O)C1)[C@@H]32 [ONC0003441, eburnamonine] | 44.28 | – |
| c1ccc(-c2ncc(CN3CCN(c4ncccn4)CC3)[nH]2)cc1 [ONC0000007, ngd941] | 130.5 | – |

| SMILES | % viability [%] | % viability (Madurella mycetomatis metabolic activity at 2µM (%)) [%] |
| --- | --- | --- |
| CC(C)S(=O)(=O)NC[C@H](C)c1ccc(-c2ccc(CCNS(C)(=O)=O)cc2)cc1 [ONC0000792, mibampator] | 65.07 | – |
| N#Cc1cnc2c(Cl)cc(NCc3cn(CCN4CCCCCC4)nn3)cc2c1Nc1ccc(F)c(Cl)c1 [ONC0000779, cot inhibitor1] | 49.03 | – |
| CCCCCCCCCC(=O)OCCN1CCN(CCCN2c3ccccc3Sc3ccc(C(F)(F)F)cc32)CC1 [ONC0003289, fluphenazine decanoate] | 48.22 | – |
| CC1=CC(=O)NS(=O)(=O)O1 [ONC0005569, acesulfame potassium] | 46 | – |
| CO[C@H]1C[C@H](O[C@H]2CC[C@@]3(C)[C@H](CC[C@@H]4[C@@H]3CC[C@]3(C)[C@@H](C5=CC(=O)OC5)[C@@H](OC(C)=O)C[C@]43O)C2)O[C@@H](C)[C@@H]1O [ONC0000896, oleandrin] | 70.17 | – |
| Cc1c(N)nc([C@H](CC(N)=O)NC[C@H](N)C(N)=O)nc1C(=O)N[C@H](C(=O)N[C@H](C)[C@@H](O)[C@H](C)C(=O)N[C@H](C(=O)NCCc1nc(-c2nc(C(=O)NCCCNCCCCN)cs2)cs1)[C@@H](C)O)[C@@H](O[C@@H]1O[C@@H](CO)[C@@H](O)[C@H](O)[C@@H]1O[C@@H]1O[C@H](CO)[C@@H](O)[C@H](OC(N)=O)[C@@H]1O)c1cnc[nH]1 [ONC0002990, bleomycetin] | 3.217 | – |
| Cc1c(S(=O)(=O)O)oc2c1C(=O)C(=O)c1c-2ccc2c1CCCC2(C)C [ONC0003377, sodiumtanshinoneiiasulfonate] | 55.5 | – |
| CCCCCCOc1nsnc1C1=CCCN(C)C1.O=C(O)C(=O)O [ONC0001841, xanomeline oxalate] | 152.3 | – |
| CC(O)COC[C@H]1O[C@@H]2O[C@H]3[C@H](O)[C@@H](O)[C@@H](O[C@H]4[C@H](O)[C@@H](O)[C@@H](O[C@H]5[C@H](O)[C@@H](O)[C@@H](O[C@H]6[C@H](O)[C@@H](O)[C@@H](O[C@H]7[C@H](O)[C@@H](O)[C@@H](O[C@H]8[C@H](O)[C@@H](O)[C@@H](O[C@H]1[C@H](O)[C@H]2O)O[C@@H]8COCC(C)O)O[C@@H]7COCC(C)O)O[C@@H]6COCC(C)O)O[C@@H]5COCC(C)O)O[C@@H]4COCC(C)O)O[C@@H]3COCC(C)O (stereo partly drawn) [ONC0003826, hydroxypropylbetacyclodextrin] | 73.6 | – |
| CCn1cc(-c2cccc(C(F)(F)F)c2)c2sc(C(=N)NC3CCS(=O)(=O)CC3)cc2c1=O [ONC0001085, ibrd9] | 45.4 | – |
| O=C(O)/C=C\c1c[nH]cn1 [ONC0002668, cisurocanic acid] | 45.73 | – |
| Cc1csc2c(N[C@@H](C)CN3CCN(S(=O)(=O)c4ccc(Cl)c(Cl)c4)CC3)ncnc12 [ONC0001129, lpa2 antagonist 1] | 45.06 | – |
| CC[C@@H]1C(=O)N(C)c2cnc(Nc3ccc(C(=O)NC4CCN(C)CC4)cc3OC)nc2N1C1CCCC1 [ONC0004589, bi 2536] | 63.71 | – |
| O=C1CN(/N=C/c2ccc(-c3ccc([N+](=O)[O-])cc3)o2)C(O)=N1 [ONC0003073, dantrolene] | 104.9 | – |
| Clc1cccc(Cl)c1N=C1NCCN1 [ONC0004193, clonidine hydrochloride] | 96.49 | – |
| O=C(CCCN1CCC2(CC1)C(=O)NCN2c1ccccc1)c1ccc(F)cc1 [ONC0000014, spiperone] | 87.63 | – |
| COc1c2occc2cc2ccc(=O)oc12 [ONC0005318, methoxsalen] | 102.8 | – |
| CCN(CC)c1ccc(C(=C2C=CC(=[N+](CC)CC)C=C2)c2ccccc2)cc1 [ONC0002765, brilliant green] | 123.8 | – |
| OC[C@H]1O[C@H](O[C@H]2O[C@H](CO)[C@@H](O)[C@H](O)[C@H]2O)[C@H](O)[C@@H](O)[C@@H]1O [ONC0003487, trehalose] | 42.59 | – |

| SMILES | % viability [%] | % viability (Madurella mycetomatis metabolic activity at 2µM (%)) [%] |
| --- | --- | --- |
| Nc1ncnc2c1ncn2[C@H]1O[C@@H](C(=O)N2CCN(CC(=O)Nc3cccc4c3CNC4=O)CC2)[C@H](O)[C@@H]1O [ONC0001619, eb47] | 55.83 | – |
| O=C(CCCCCCC(=O)NO)NO [ONC0001756, sbha] | 85.39 | – |
| O=C(NC1CCN(Cc2ccccc2)CC1)c1ccc(I)cc1 [ONC0003079, 4ibp] | 71.08 | – |
| OC[C@H]1O[C@H](O[C@H]2[C@H](O)[C@@H](O)[C@H](O)O[C@@H]2CO)[C@H](O)[C@@H](O)[C@@H]1O [ONC0000327, dmaltose] | 54.64 | – |
| c1ccc(C(O[C@@H]2CCCN(CCc3ccc4c(c3)OCO4)C2)c2ccccc2)cc1 [ONC0003094, zamifenacin] | 77.83 | – |
| CC(C)c1ccc(C(=O)NC(=N)N)cc1S(C)(=O)=O [ONC0004136, cariporide] | 93.97 | – |
| O=C(O)c1ccccc1Nc1cccc(OCc2ccc3ccccc3n2)c1 [ONC0001414, sr2640] | 39.31 | – |
| N#Cc1ccc(N2NC3=C(CCc4cc(C(=O)O)ccc43)[C@@H]2C2CCCC2)cc1Cl [ONC0002131, pf03882845] | 78.15 | – |
| CCOC(=O)C1=C[C@]2(CC)CCCN3CCc4c(n1c1ccccc41)[C@@H]32 [ONC0002865, vinpocetine] | 109.8 | – |
| CCS(=O)(=O)N(C)[C@@H]1c2cc(C#N)ccc2OC(C)(C)[C@H]1O.CCS(=O)(=O)N(C)[C@H]1c2cc(C#N)ccc2OC(C)(C)[C@@H]1O [ONC0001571, chromanol] | 78.85 | – |
| O=C(O)/C(Cc1ccccc1[N+](=O)[O-])=N/Nc1nc(-c2ccc(Cl)c(Cl)c2)cs1 [ONC0005147, 4egi1] | 73.1 | – |
| CN1CC[C@@]2(C)c3cc(O)ccc3N(C)[C@@H]12 [ONC0002771, eseroline] | 104.2 | – |
| CC1(C)Oc2ccc(C#N)cc2[C@@H](N2CCCC2=O)[C@@H]1O.CC1(C)Oc2ccc(C#N)cc2[C@H](N2CCCC2=O)[C@H]1O [ONC0001708, levcromakalim] | 57.98 | – |
| C[N+]1([O-])C2CCC1CC(OC(=O)C(CO)c1ccccc1)C2 (stereo not drawn) [ONC0004212, atropine oxide] | 82.92 | – |
| CC(NC(=O)CCc1nc(=O)c2ccccc2[nH]1)c1ccccc1 (stereo not drawn) [ONC0005174, me0328] | 117.9 | – |
| C=CC1=C(C)c2cc3[nH]c(cc4nc(cc5[nH]c(cc1n2)c(C)c5CCC(=O)O)C(CCC(=O)O)=C4C)c(C)c3C=C [ONC0000685, protoporphyrin ix] | 98.29 | – |
| Cc1ccc2c(c1)c1c(n2CCc2ccc(C)nc2)CCN(C)C1.Cl.Cl [ONC0000365, latrepirdine dimebon dihydrochloride] | 70.26 | – |
| COc1ccc(S(=O)(=O)Nc2cc(Cl)cc(Cl)c2OC)cc1N1CCNCC1 [ONC0000041, sb399885] | 47.84 | – |
| O=[N+]([O-])c1ccccc1S(=O)(=O)NC[C@H]1CC[C@H](CNCC2CCc3ccccc3C2)CC1 (stereo partly drawn) [ONC0000121, ntncb] | 80.22 | – |
